# Source: PubChem BioAssay (NCI)
# The panel holds about 83,000 compounds, 20% with a hit somewhere; the sample as a whole holds those more often.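 The endpoint reported here, percent growth, reads 100 for growth as untreated, 0 for no net growth and -100 for all cells dead.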 A number with no mark means an inactive call. Activity calls are given as the source filed them. How the source made its calls: active means growth percent below 10; inactive means the rest.
# System: HL-60(TB) leukemia
# Assay: NCI-60 one-dose screen, 48 h (100 = growth as untreated, 0 = no growth, -100 = all killed)
# Details: 10 µM unless noted
row,SMILES,growth
1,CCN(C(=O)CN1CCN(c2cc3c(cc2F)c(=O)c(C(=O)O)cn3CC)CC1)c1nc(-c2ccccc2)cs1,-39.2% (active)
2,CC[C@@H](C(=O)[C@@H](C)[C@@H](O)[C@H](C)[C@@H]1O[C@@H]([C@@H](CC)C(=O)ONC(=O)c2ccccc2O)CC[C@@H]1C)C1O[C@]2(C=CC(=O)[C@]3(CC[C@@](C)([C@H]4CC[C@](O)(CC)[C@H](C)O4)O3)O2)[C@H](C)C[C@@H]1C (some centres undefined),-45.7% (active)
3,O=C(CSc1nnc(-c2ccc(Cl)c(Cl)c2)n1-c1ccccc1)Nc1ccc(C(=O)/C=C/c2ccc(Cl)cc2)cc1,81.8%
4,C[C@@H]1C(=O)[C@@H]2C[C@@H](O)[C@@H](O)C[C@]2(C)[C@H]2CC[C@@]3(C)C(=C12)CC[C@@H]3[C@@](C)(O)[C@H](O)CCC(C)(C)O,85.7%
5,COc1ccccc1Cn1cc2c(c1-c1ccccc1)CCc1cnoc1-2,19.4%
6,COc1cc2nc(NC3CCC3)nc(NC3CCN(C(C)C)CC3)c2cc1OC,4.58% (active)
7,COc1ccc(OC)c2c1C(=O)CC2C (centres undefined),103%
8,O=C1CCC(C(=O)N/N=C/c2cc(F)ccc2F)N1 (centres undefined),99.2%
9,CCN1CCN(CC(=O)Nc2nc3ccc(NCc4ccc(C)cc4)cc3s2)CC1,32.5%
10,C/C(Cc1ccc(Cl)cc1)=C(\c1ccc(OCCN2CCCCCC2)cc1)c1ccc(OC(=O)C2CCCCC2)cc1,17.6%
11,Cc1cc(Nc2nc(N3CCNCC3)nc3ccccc23)n[nH]1,106%
12,Clc1ccc(C2=NN=C3C(Cc4ccccc4)=Nc4ccccc4N3C2)cc1,25.2%
13,CC(C)(C)c1nc(-c2cccc(NS(=O)(=O)c3c(F)cccc3F)c2F)c(-c2ccnc(N)n2)s1,35.1%
14,O=c1cc/c(=N\Nc2ccccc2)c(=O)/c1=N/Nc1ccccc1,138%
15,COc1ccc(-c2cc(=O)c3c(OC)c4ccoc4c(/C=C/C=O)c3o2)cc1,-3.36% (active)
16,COc1ccc(-c2cc(-c3cccnc3)nc3sc4c(Cl)nnnc4c23)cc1OC,85.4%
17,Nc1nc(N)c2c(n1)NC(c1cccc(Nc3ccnc4cc(C(F)(F)F)ccc34)c1)CC(c1ccccc1)=N2 (centres undefined),34.8%
18,CCCCCCNC(=O)Oc1ccc(/C(=C(\C)c2ccc(OC)cc2)c2ccc(OCCN3CCCCC3)cc2)cc1,46.3%
19,O=C(NC1CC(F)C1)c1cc2cccnc2n1-c1ccc(Cl)c(Cl)c1 (centres undefined),97.2%
20,Cn1c2ccccc2c2c3c(c4c5cccnc5[nH]c4c21)C(=O)N(O)C3=O,17.2%
21,O=C(Nc1ccc(N=Cc2ccccc2O)cc1)NC1C=c2ccccc2=CC1 (centres undefined),79.4%
22,Nc1ncnc2c1c(-c1ccc(Oc3ccccc3)cc1)nn2CC1SSCC1O (centres undefined),-25.9% (active)
23,CN1CCN(CC(O)COc2c(Br)c(Br)c(Br)c3c2OC(C)(C)C3)CC1 (centres undefined),35.5%
24,COc1cnc2c(c1)C(=O)c1c-2n(CCCNC2=NCCS2)c(=O)c2cc([N+](=O)[O-])ccc12,-58.7% (active)
